PubChem BioAssay (NCI)
The panel holds about 79,000 compounds, 15% with a hit somewhere; the sample as a whole holds those more often. A number with no mark means an inactive call. Active and inactive are the calls of the source. No stated cut-off is given here; in the data, active means growth inhibition above about 70%; inactive means the rest.

What was measured:
[1] = NCI Yeast Anticancer Drug Screen. Data for the mec2-1 strain (AID 157); details: S. cerevisiae mec2-1 strain, hits give high values
Summary of the method: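 Test agents were screened against the mec2-1 yeast strain, with defined DNA repair or cell cycle alteration. Growth was scored as inhibition against vehicle-only controls.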

[2] = NCI Yeast Anticancer Drug Screen. Data for the rad14 strain (AID 159);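 further: 0% = growth of vehicle-treated control cultures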; details: S. cerevisiae rad14 strain growth inhibition, hits give high values
Summary of the method: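 A mutant yeast strain defective in DNA damage repair is treated with compound; inhibition of its growth is scored against untreated, vehicle-exposed cultures.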

[3] = NCI Yeast Anticancer Drug Screen. Data for the sgs1 mgt1 strain (AID 161);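 further: 0% = growth of cultures given vehicle only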; details: S. cerevisiae sgs1 mgt1 strain, hits give high values
Summary of the method: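 Inhibition of yeast growth, normalised to vehicle-treated controls, is reported for a strain bearing genetic alterations in DNA damage repair.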

[4] = NCI Yeast Anticancer Drug Screen. Data for the cln2 rad14 strain (AID 165);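 further: 0% = growth equal to vehicle treated cultures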; details: S. cerevisiae cln2 rad14 strain, hits give high values
Summary of the method: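 Growth of compound-exposed yeast (cln2 rad14 genotype) measured and expressed as inhibition relative to vehicle.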

[5] = NCI Yeast Anticancer Drug Screen. Data for the bub3 strain (AID 167); details: S. cerevisiae bub3 mutant strain, hits give high values
Summary of the method: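 Steps: expose the mutant yeast strain to compound; grow alongside vehicle-treated cultures; measure growth; express inhibition against the vehicle cultures.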

[6] = NCI Yeast Anticancer Drug Screen. Data for the wt2 strain (AID 169);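 further: 0% = growth of vehicle-treated yeast cultures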; details: S. cerevisiae wt2 strain growth inhibition, hits give high values
Summary of the method: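 Genetically defined yeast strains from a DNA-repair/cell-cycle panel were used. Compound-exposed yeast growth was measured, and the inhibition was calculated relative to vehicle treatment.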

[7] = NCI Yeast Anticancer Drug Screen. Data for the mlh1 strain (AID 171);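 further: 0% = growth of vehicle-treated control cultures of the same strain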; details: S. cerevisiae mlh1 strain growth inhibition, hits give high values
Summary of the method: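 Here the genetically defined yeast mutant is grown with each compound, and the extent to which its growth falls below that of vehicle-exposed cells is reported.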

[8] = NCI Yeast Anticancer Drug Screen. Data for the mlh1 rad18 strain (AID 175); details: S. cerevisiae mlh1 rad18 strain growth inhibition, hits give high values
Summary of the method: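 In this whole-cell yeast screen, a strain with altered DNA damage repair is challenged with compound, and its growth is measured against matched vehicle-treated controls.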

[9] = NCI Yeast Anticancer Drug Screen. Data for the rad18 strain (AID 177); details: S. cerevisiae rad18 mutant growth inhibition, hits give high values
Summary of the method: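 Screen uses a yeast strain with a defined lesion in DNA damage repair; compound effect is read as loss of growth compared to untreated vehicle cultures.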

[10] = NCI Yeast Anticancer Drug Screen. Data for the rad52 strain (AID 147);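 further: 0% = growth of vehicle-treated control cultures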; details: S. cerevisiae rad52 mutant growth inhibition, hits give high values
Summary of the method: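 Measured: yeast growth inhibition. System: strain with a defined DNA damage repair alteration. Reference: vehicle-treated control cultures.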

[11] = NCI Yeast Anticancer Drug Screen. Data for the wt1 strain (AID 149);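 further: 0% = growth of vehicle-treated wt1 cultures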; details: S. cerevisiae wt1 strain (SPY 50644) growth inhibition, hits give high values
Summary of the method: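 Compounds are added to wt1 yeast cultures. Growth is then measured. Inhibition is expressed relative to vehicle-treated controls.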

[12] = NCI Yeast Anticancer Drug Screen. Data for the rad50 strain (AID 155);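 further: 0% = growth of vehicle-only cultures of the same strain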; details: S. cerevisiae rad50 strain growth inhibition, hits give high values
Summary of the method: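 Inhibition values express reduced yeast growth in compound-treated cultures relative to vehicle-treated controls.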

[13] = NCI Yeast Anticancer Drug Screen. Data for the CLN2oe strain (AID 163);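 further: 0% = growth of vehicle-only control cultures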; details: S. cerevisiae CLN2oe strain, hits give high values
Summary of the method: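 Here, growth inhibition in a cell-cycle-altered yeast strain after compound exposure was quantified against vehicle control growth.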

[14] = NCI Yeast Anticancer Drug Screen. Data for the sgs1 strain (AID 173);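 further: 0% = growth of vehicle-only control cultures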; details: S. cerevisiae sgs1 mutant, hits give high values
Summary of the method: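 Relative growth inhibition, referenced to vehicle, was determined in a yeast strain with a defined alteration affecting DNA damage repair or cell cycle control after compound exposure.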

[15] = at 5.0 µM (retest, dose inferred, filed as 0.5)
[16] = at 50.0 µM (retest, dose inferred, filed as 5.0)

## C/C(=N\NC(=S)NC1CCCC1)c1ccccn1
[1]; at 100.0 µM
  growth inhibition: 99% (active)
[2]; at 1.2 µM
  growth inhibition: -9%
[2]; at 3.7 µM
  growth inhibition: 87% (active)
[2]; at 11.0 µM
  growth inhibition: 99% (active)
[2]; at 33.0 µM
  growth inhibition: 99% (active)
[2]; at 100.0 µM
  growth inhibition: 99% (active)
[3]; [15]
  growth inhibition: 13%
[3]; [16]
  growth inhibition: 99% (active)
[3]; at 50.0 µM
  growth inhibition: 92% (active)
[4]; [15]
  growth inhibition: 41%
[4]; [16]
  growth inhibition: 100% (active)
[4]; at 50.0 µM
  growth inhibition: 90.3% (active)
[5]; at 1.2 µM
  growth inhibition: -5%
[5]; at 3.7 µM
  growth inhibition: 64%
[5]; [15]
  growth inhibition: 9%
[5]; at 11.0 µM
  growth inhibition: 99% (active)
[5]; at 33.0 µM
  growth inhibition: 99% (active)
[5]; [16]
  growth inhibition: 98% (active)
[5]; at 50.0 µM
  growth inhibition: 91% (active)
[5]; at 100.0 µM
  growth inhibition: 99% (active)
[6]; at 1.2 µM
  growth inhibition: -3%
[6]; at 3.7 µM
  growth inhibition: 71% (active)
[6]; at 11.0 µM
  growth inhibition: 99% (active)
[6]; at 33.0 µM
  growth inhibition: 99% (active)
[6]; at 100.0 µM
  growth inhibition: 99% (active)
[7]; at 1.2 µM
  growth inhibition: -3%
[7]; at 3.7 µM
  growth inhibition: 71% (active)
[7]; at 11.0 µM
  growth inhibition: 98% (active)
[7]; at 33.0 µM
  growth inhibition: 98% (active)
[7]; at 100.0 µM
  growth inhibition: 98% (active)
[8]; [15]
  growth inhibition: 13%
[8]; [16]
  growth inhibition: 98% (active)
[8]; at 50.0 µM
  growth inhibition: 91.5% (active)
[9]; at 1.2 µM
  growth inhibition: -5%
[9]; at 3.7 µM
  growth inhibition: 79% (active)
[9]; at 11.0 µM
  growth inhibition: 98% (active)
[9]; at 33.0 µM
  growth inhibition: 99% (active)
[9]; at 100.0 µM
  growth inhibition: 95% (active)

## Cc1cccc2c1N=C(C(F)(F)F)CC2=O
[10]; at 1.2 µM
  growth inhibition: 4%
[10]; at 3.7 µM
  growth inhibition: 7%
[10]; at 11.0 µM
  growth inhibition: 10%
[10]; at 33.0 µM
  growth inhibition: 20%
[10]; at 100.0 µM
  growth inhibition: 46%
[11]; at 1.2 µM
  growth inhibition: -2%
[11]; at 3.7 µM
  growth inhibition: -1%
[11]; at 11.0 µM
  growth inhibition: 2%
[11]; at 33.0 µM
  growth inhibition: 1%
[11]; at 100.0 µM
  growth inhibition: 31%
[12]; at 1.2 µM
  growth inhibition: 9%
[12]; at 3.7 µM
  growth inhibition: 15%
[12]; [15]
  growth inhibition: -120%
[12]; at 11.0 µM
  growth inhibition: 23%
[12]; at 33.0 µM
  growth inhibition: 24%
[12]; [16]
  growth inhibition: 9%
[12]; at 50.0 µM
  growth inhibition: 43.7%
[12]; at 100.0 µM
  growth inhibition: 46%
[1]; at 1.2 µM
  growth inhibition: 2%
[1]; at 3.7 µM
  growth inhibition: 1%
[1]; [15]
  growth inhibition: -43%
[1]; at 11.0 µM
  growth inhibition: -5%
[1]; at 33.0 µM
  growth inhibition: 9%
[1]; [16]
  growth inhibition: 40%
[1]; at 50.0 µM
  growth inhibition: 35%
[1]; at 100.0 µM
  growth inhibition: 54%
[2]; at 1.2 µM
  growth inhibition: 3%
[2]; at 3.7 µM
  growth inhibition: -5%
[2]; at 11.0 µM
  growth inhibition: 0%
[2]; at 33.0 µM
  growth inhibition: 7%
[2]; at 100.0 µM
  growth inhibition: 39%
[3]; [15]
  growth inhibition: -44%
[3]; [16]
  growth inhibition: 65%
[3]; at 50.0 µM
  growth inhibition: 45%
[13]; at 1.2 µM
  growth inhibition: -5%
[13]; at 3.7 µM
  growth inhibition: -3%
[13]; at 11.0 µM
  growth inhibition: 3%
[13]; at 33.0 µM
  growth inhibition: 8%
[13]; at 100.0 µM
  growth inhibition: 43%
[4]; [15]
  growth inhibition: -49%
[4]; [16]
  growth inhibition: 45%
[4]; at 50.0 µM
  growth inhibition: 49.6%
[5]; at 1.2 µM
  growth inhibition: -2%
[5]; at 3.7 µM
  growth inhibition: -2%
[5]; [15]
  growth inhibition: -61%
[5]; at 11.0 µM
  growth inhibition: -1%
[5]; at 33.0 µM
  growth inhibition: 1%
[5]; [16]
  growth inhibition: 33%
[5]; at 50.0 µM
  growth inhibition: 25%
[5]; at 100.0 µM
  growth inhibition: 37%
[7]; at 1.2 µM
  growth inhibition: -1%
[7]; at 3.7 µM
  growth inhibition: 2%
[7]; at 11.0 µM
  growth inhibition: 1%
[7]; at 33.0 µM
  growth inhibition: 8%
[7]; at 100.0 µM
  growth inhibition: 38%
[14]; at 1.2 µM
  growth inhibition: 1%
[14]; at 3.7 µM
  growth inhibition: -2%
[14]; at 11.0 µM
  growth inhibition: 0%
[14]; at 33.0 µM
  growth inhibition: 27%
[14]; at 100.0 µM
  growth inhibition: 48%
[8]; [15]
  growth inhibition: -100%
[8]; [16]
  growth inhibition: 71% (active)
[8]; at 50.0 µM
  growth inhibition: 76.8% (active)
[9]; at 1.2 µM
  growth inhibition: 0%
[9]; at 3.7 µM
  growth inhibition: 1%
[9]; at 11.0 µM
  growth inhibition: 3%
[9]; at 33.0 µM
  growth inhibition: 9%
[9]; at 100.0 µM
  growth inhibition: 43%

## CC(C)(C)[OH+][O-].[O-]c1ccc(Cl)cc1C=Nc1ccc(Cl)cc1[O-].[O]=[V]
[10]; at 1.2 µM
  growth inhibition: 0%
[10]; at 3.7 µM
  growth inhibition: 4%
[10]; at 11.0 µM
  growth inhibition: 11%
[10]; at 33.0 µM
  growth inhibition: 30%
[10]; at 100.0 µM
  growth inhibition: 59%
[11]; at 1.2 µM
  growth inhibition: 12%
[11]; at 3.7 µM
  growth inhibition: 11%
[11]; at 11.0 µM
  growth inhibition: 15%
[11]; at 33.0 µM
  growth inhibition: 19%
[11]; at 100.0 µM
  growth inhibition: 29%
[12]; at 1.2 µM
  growth inhibition: -3%
[12]; at 3.7 µM
  growth inhibition: 34%
[12]; [15]
  growth inhibition: 19%
[12]; at 11.0 µM
  growth inhibition: 44%
[12]; at 33.0 µM
  growth inhibition: 46%
[12]; [16]
  growth inhibition: 17%
[12]; at 50.0 µM
  growth inhibition: 93.8% (active)
[12]; at 100.0 µM
  growth inhibition: 83% (active)
[1]; at 1.2 µM
  growth inhibition: 10%
[1]; at 3.7 µM
  growth inhibition: 17%
[1]; [15]
  growth inhibition: 24%
[1]; at 11.0 µM
  growth inhibition: 13%
[1]; at 33.0 µM
  growth inhibition: 31%
[1]; [16]
  growth inhibition: 9%
[1]; at 50.0 µM
  growth inhibition: 94.5% (active)
[1]; at 100.0 µM
  growth inhibition: 56%
[2]; at 1.2 µM
  growth inhibition: 4%
[2]; at 3.7 µM
  growth inhibition: 9%
[2]; at 11.0 µM
  growth inhibition: 12%
[2]; at 33.0 µM
  growth inhibition: 26%
[2]; at 100.0 µM
  growth inhibition: 54%
[3]; [15]
  growth inhibition: 20%
[3]; [16]
  growth inhibition: 40%
[3]; at 50.0 µM
  growth inhibition: 91.5% (active)
[13]; at 1.2 µM
  growth inhibition: -3%
[13]; at 3.7 µM
  growth inhibition: -3%
[13]; at 11.0 µM
  growth inhibition: 0%
[13]; at 33.0 µM
  growth inhibition: 11%
[13]; at 100.0 µM
  growth inhibition: 26%
[4]; [15]
  growth inhibition: 6%
[4]; [16]
  growth inhibition: 3%
[4]; at 50.0 µM
  growth inhibition: 90.5% (active)
[5]; at 1.2 µM
  growth inhibition: 19%
[5]; at 3.7 µM
  growth inhibition: 30%
[5]; [15]
  growth inhibition: 41%
[5]; at 11.0 µM
  growth inhibition: 45%
[5]; at 33.0 µM
  growth inhibition: 58%
[5]; [16]
  growth inhibition: 16%
[5]; at 50.0 µM
  growth inhibition: 92.7% (active)
[5]; at 100.0 µM
  growth inhibition: 76% (active)
[6]; at 1.2 µM
  growth inhibition: 14%
[6]; at 3.7 µM
  growth inhibition: 24%
[6]; at 11.0 µM
  growth inhibition: 13%
[6]; at 33.0 µM
  growth inhibition: 20%
[6]; at 100.0 µM
  growth inhibition: 30%
[7]; at 1.2 µM
  growth inhibition: 8%
[7]; at 3.7 µM
  growth inhibition: 10%
[7]; at 11.0 µM
  growth inhibition: 9%
[7]; at 33.0 µM
  growth inhibition: 15%
[7]; at 100.0 µM
  growth inhibition: 38%
[14]; at 1.2 µM
  growth inhibition: 12%
[14]; at 3.7 µM
  growth inhibition: 16%
[14]; at 11.0 µM
  growth inhibition: 23%
[14]; at 33.0 µM
  growth inhibition: 33%
[14]; at 100.0 µM
  growth inhibition: 53%
[8]; [15]
  growth inhibition: 24%
[8]; [16]
  growth inhibition: 12%
[8]; at 50.0 µM
  growth inhibition: 95.2% (active)
[9]; at 1.2 µM
  growth inhibition: 4%
[9]; at 3.7 µM
  growth inhibition: 19%
[9]; at 11.0 µM
  growth inhibition: 24%
[9]; at 33.0 µM
  growth inhibition: 47%
[9]; at 100.0 µM
  growth inhibition: 78% (active)
